Inconclusive results are not listed. Unless noted, calls follow the shape of the dose curve; as a rule, active = well fitted curve in either direction with a large enough effect (not every such curve was filed as active); inconclusive = small, poorly fitted or top-dose-only effect, or another doubt; inactive = flat fitted curve, though single readings scatter.
Assays:
[1] = AP1 Signaling Pathway (AID 357); conditions: ME-180 AP-1-bla reporter, EGF-induced, beta-lactamase ratio, 5 h; at 17.2 µM (top of the series) unless noted;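 also: ME-180 reporter cells stimulated with EGF at its EC50 level; % is scaled to controls: 0 for no effect and ±100 for the full control effect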
Outline: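 Read-out was the 460nm/530nm emission ratio (excitation 405nm) after CCF4 loading for 2.5 hours at room temperature. Cells carried an AP-1-driven beta-lactamase reporter, were stimulated with EC50 EGF plus compound for 5 hours, and AC50 values came from titrations.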

[2] = NFAT Signaling Pathway (AID 444); conditions: Jurkat NFAT-bla M1, carbachol, beta-lactamase ratio, 5 h; at 17.2 µM (top of the series) unless noted;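 also: carbachol stimulus at about its EC50 of 1 µM final; % is scaled to controls: 0 for no effect and ±100 for the full control effect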
Outline: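 Jurkat cells with NFAT-driven β-lactamase reporter and co-expressed M1 receptor, stimulated with carbachol (final 1 uM, ~EC50), compound titration, 5 h at 37 °C. CCF4 loaded 1 h at RT; 460/530 nm ratio gave %activity and AC50.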

[3] = Stat Signaling Pathway (AID 446); conditions: ME-180 (cervical carcinoma) SIE beta-lactamase reporter, IL-6 stimulated, 5 h; at 17.2 µM (top of the series) unless noted;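 also: ME-180 cervical cancer cells given 40 pM IL-6 alongside compound; SIE-controlled beta-lactamase reporter measured as 460/530 nm FRET emission ratio; % is scaled to controls: 0 for no effect and ±100 for the full control effect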
Outline: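 Overnight-plated ME-180 cells bearing a STAT Inducible Element beta-lactamase reporter; 5 h co-exposure to compound and 40 pM IL-6; values normalized to 300 pM IL-6 and 125 nM JAK inhibitor controls.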

[4] = molecular target: Glucocorticoid receptor (Homo sapiens) (UniProt P04150); assay: GR-GFP Redistribution (AID 450;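 active = compounds whose dose series gives a full or clear partial fitted curve of increased nuclear translocation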; also: potency is read from the fitted curve at half-maximal effect)
Sequence of Glucocorticoid receptor (Homo sapiens) (P04150 whole entry, looked up): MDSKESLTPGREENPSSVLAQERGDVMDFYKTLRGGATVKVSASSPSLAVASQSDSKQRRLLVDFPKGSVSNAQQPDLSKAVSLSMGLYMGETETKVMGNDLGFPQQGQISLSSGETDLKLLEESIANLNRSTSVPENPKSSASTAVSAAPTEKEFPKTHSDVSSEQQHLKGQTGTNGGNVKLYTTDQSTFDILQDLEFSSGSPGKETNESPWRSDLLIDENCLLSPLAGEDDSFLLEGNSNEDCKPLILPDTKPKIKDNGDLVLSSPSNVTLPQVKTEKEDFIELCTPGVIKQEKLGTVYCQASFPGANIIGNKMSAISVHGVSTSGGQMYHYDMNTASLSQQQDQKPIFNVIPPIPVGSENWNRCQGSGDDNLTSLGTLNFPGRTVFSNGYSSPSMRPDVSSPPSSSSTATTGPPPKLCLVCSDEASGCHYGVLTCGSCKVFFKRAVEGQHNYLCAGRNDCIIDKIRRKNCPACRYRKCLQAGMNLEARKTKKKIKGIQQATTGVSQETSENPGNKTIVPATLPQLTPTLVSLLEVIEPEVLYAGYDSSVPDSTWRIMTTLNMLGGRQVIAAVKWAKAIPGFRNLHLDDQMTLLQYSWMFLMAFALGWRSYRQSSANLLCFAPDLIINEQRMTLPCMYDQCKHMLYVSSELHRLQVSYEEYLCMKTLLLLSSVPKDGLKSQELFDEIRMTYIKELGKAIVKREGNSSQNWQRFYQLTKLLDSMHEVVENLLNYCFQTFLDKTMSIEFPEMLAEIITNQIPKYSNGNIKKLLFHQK

CC(=O)c1ccc(C#CC(C)(C)O)s1
inactive: activity change, negative = inhibition [1] 6.06% | activity change, negative = inhibition [2] -7.12% | activity, negative = inhibition [3] 2.81% | Potency [4] > 20.6 µM

COc1ccc(C2=Nn3c(nnc3-c3ccccn3)SC2)cc1
inactive: activity change, negative = inhibition [1] -4.44% | activity change, negative = inhibition [2] 2.81% | activity, negative = inhibition [3] 6.62% | Potency [4] > 20.6 µM

Cn1cccc1/C=N/n1cnnc1
inactive: activity change, negative = inhibition [1] -2.1% | activity change, negative = inhibition [2] -1.22% | activity, negative = inhibition [3] 4.51% | Potency [4] > 20.6 µM

N#CCCN(C(=O)c1ccco1)c1ccccc1
inactive: activity change, negative = inhibition [1] -22.8% | activity change, negative = inhibition [2] 2.26% | activity, negative = inhibition [3] 9.28% | Potency [4] > 20.6 µM

CC1(C)SC2[C@H](NC(=O)C(NC(=O)N3CCNC3=O)c3ccccc3)C(=O)N2C1C(=O)O (some centres undefined)
inactive: activity change, negative = inhibition [1] -0.219% | activity change, negative = inhibition [2] 7.62% | activity, negative = inhibition [3] 1.47% | Potency [4] > 20.6 µM

Cc1nc(NCc2ccccc2)c(C(N)=O)c2c1COC(C)(C)C2
inactive: activity change, negative = inhibition [1] 1.8% | activity change, negative = inhibition [2] 9.09% | activity, negative = inhibition [3] 6.9% | Potency [4] > 20.6 µM

COC(=O)CN(c1cc(OC)ccc1OC)S(=O)(=O)c1ccc(OC)c(OC)c1
inactive: activity change, negative = inhibition [1] -25.5% | activity change, negative = inhibition [2] 4.34% | activity, negative = inhibition [3] -5.92% | Potency [4] > 20.6 µM

CCCCNC(=O)c1cc2n(n1)C(C(F)(F)F)CC(c1ccccc1)N2 (centres undefined)
inactive: activity change, negative = inhibition [1] -14.9% | activity change, negative = inhibition [2] 11.1% | activity, negative = inhibition [3] -0.224% | Potency [4] > 20.6 µM

O=C(Oc1ccccc1)c1c(Cl)cccc1P(=O)(O)O
inactive: activity change, negative = inhibition [1] 7.32% | activity change, negative = inhibition [2] 2.02% | activity, negative = inhibition [3] 5.05% | Potency [4] > 20.6 µM

Clc1ccc2nc(CSc3nc4ccccc4o3)cn2c1
inactive: activity change, negative = inhibition [1] -4.14% | activity change, negative = inhibition [2] 1.67% | activity, negative = inhibition [3] -8.83% | Potency [4] > 20.6 µM

COc1ccc(NC(=O)c2c(C)cc(=O)oc2C)c(OC)c1
inactive: activity change, negative = inhibition [1] 6.98% | activity change, negative = inhibition [2] 16.2% | activity, negative = inhibition [3] 10.7% | Potency [4] > 20.6 µM

CC(=O)O[C@@]12CO[C@@H]1C[C@H](O)[C@@]1(C)C(=O)[C@H](O)C3=C(C)[C@@H](OC(=O)[C@H](O)[C@@H](NC(=O)OC(C)(C)C)c4ccccc4)C[C@](O)([C@@H](OC(=O)c4ccccc4)[C@H]21)C3(C)C
inactive: activity change, negative = inhibition [1] -3.46% | activity change, negative = inhibition [2] 29.1% | activity, negative = inhibition [3] -5.76% | Potency [4] > 20.6 µM

CC(C)c1nc2n[nH]c(N)c2c2c1CCCC2
inactive: activity change, negative = inhibition [1] -8.5% | activity change, negative = inhibition [2] 6.42% | activity, negative = inhibition [3] -2.14% | Potency [4] > 20.6 µM

COCCn1c(SCc2c(F)cccc2Cl)nc2c1c(=O)[nH]c(=O)n2C
inactive: activity change, negative = inhibition [1] -17.8% | activity change, negative = inhibition [2] -0.711% | activity, negative = inhibition [3] -1.06% | Potency [4] > 20.6 µM

CCCOc1ccc(-c2nnc(N)s2)cc1
inactive: activity change, negative = inhibition [1] 9.15% | activity change, negative = inhibition [2] 2.03% | activity, negative = inhibition [3] 5.95% | Potency [4] > 20.6 µM

COc1ccc(NC(=O)Nc2cccc(C(=O)N3CCOCC3)c2)cc1OC
inactive: activity change, negative = inhibition [1] 3.36% | activity change, negative = inhibition [2] -1.43% | activity, negative = inhibition [3] 0.00442% | Potency [4] > 20.6 µM

CC(C)Nc1nc(NC(C)C)nc(N(C)n2cnnc2)n1
inactive: activity change, negative = inhibition [1] 9.58% | activity change, negative = inhibition [2] -6.19% | activity, negative = inhibition [3] 4.66% | Potency [4] > 20.6 µM

COc1cc(-c2nn3c(-c4ccccn4)nnc3s2)cc(OC)c1OC
inactive: activity change, negative = inhibition [1] 1.69% | activity change, negative = inhibition [2] 10.9% | activity, negative = inhibition [3] 1.47% | Potency [4] > 20.6 µM

Cc1nc2sc(C#N)c(N)c2c2c1CCCC2
inactive: activity change, negative = inhibition [1] -15.7% | activity change, negative = inhibition [2] -7.96% | activity, negative = inhibition [3] -6.2% | Potency [4] > 20.6 µM

Cc1c(N2C(=O)SC(CC(=O)O)C2=O)c(=O)n(-c2ccccc2)n1C (centres undefined)
inactive: activity change, negative = inhibition [1] -20.4% | activity change, negative = inhibition [2] 10.6% | activity, negative = inhibition [3] 6.13% | Potency [4] > 20.6 µM

COC(=O)CSc1nc(C)c(C(C)=O)cc1C#N
inactive: activity change, negative = inhibition [1] 4.99% | activity change, negative = inhibition [2] -0.342% | activity, negative = inhibition [3] 7.71% | Potency [4] > 20.6 µM

C/C(NC(=O)c1ccccc1F)=C1\C(=O)C[C@@H]2[C@H]1C2(C)C
inactive: activity change, negative = inhibition [1] -12.1% | activity change, negative = inhibition [2] -24.9% | activity, negative = inhibition [3] -6.06% | Potency [4] > 20.6 µM

Cn1c(=O)n(CC(=O)Nc2ccccc2)c2ccccc21
inactive: activity change, negative = inhibition [1] -5.57% | activity change, negative = inhibition [2] -4.15% | activity, negative = inhibition [3] -7.48% | Potency [4] > 20.6 µM

COC(=O)c1ccccc1OCc1cccc(C)n1
inactive: activity change, negative = inhibition [1] -1.62% | activity change, negative = inhibition [2] -4.22% | activity, negative = inhibition [3] -5.73% | Potency [4] > 20.6 µM

C=CCn1c(-c2ccccc2)n[nH]c1=S
inactive: activity change, negative = inhibition [1] 6.97% | activity change, negative = inhibition [2] -4.63% | activity, negative = inhibition [3] 3.46% | Potency [4] > 20.6 µM

COc1ccc2[nH]cc(C(=O)CN(C)CCc3ccc(OC)c(OC)c3)c2c1
inactive: activity change, negative = inhibition [1] -10.3% | activity change, negative = inhibition [2] 11.6% | activity, negative = inhibition [3] 6.57% | Potency [4] > 20.6 µM

Source: PubChem BioAssay (NCATS)
